According to PubChem BioAssay (NCATS):
Inconclusive results are not listed. Calls of active or inactive are those of the source. Unless noted, the call rests on the fitted dose curve; in most records, active means well fitted curve in the direction sought with a large enough effect; inconclusive means small, poorly fitted or top-dose-only effect, or another doubt; inactive means no such curve, though single readings can be large; an effect the other way counts as inactive or inconclusive.

Key:
[1] = test system: Zika virus NS2B-NS3 protease; experiment: Primary screen GU AMC qHTS for Zika virus inhibitors (AID 1347154); further: nearly all actives have a fitted effect of over 70% in size
Method in brief: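 Unlinked Zika NS2B hydrophilic domain–NS3 protease complex at 25 nM in 10 mM Tris-HCl pH 8.0, 0.01% Tween 20, with an AMC peptide substrate. Fluorescence change (340/450 nm) over 15 min at room temperature, normalized to controls, fitted to 4-parameter Hill.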

[2] = test system: Zika virus NS2B-NS3 protease (linked construct); experiment: Primary screen NINDS Rhodamine qHTS for Zika virus inhibitors (AID 1347160); further: nearly all actives have a fitted effect of over 55% in size
Method in brief: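 Purified NS2B-NS3 protease with the NS2B hydrophilic domain joined by a flexible linker (25 nM) in 10 mM Tris-HCl pH 8.0, 0.01% Tween 20, preincubated 15 min at RT with compound; Rhodamine110 peptide substrate 1.5 µM; fluorescence change over 15 min; 4-parameter Hill fit.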

[3] = OV-KATE Cancer Cell Toxicity qHTS against the NCATS CANVASS Library (AID 1347345)
Method in brief: (§1)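 Quantitative HTS format: an 11-concentration series was applied to 1000 cells/well following a 4-hour attachment. Cultures ran 72 hours before ATP luminescence detection by CellTiter-Glo.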

[4] = UWB1.289 Cancer Cell Toxicity qHTS against the NCATS CANVASS Library (AID 1347347); further: potency means the concentration at half of the fitted maximal effect; nearly all actives have a fitted effect of over 60% in size
Method in brief: as §1

[5] = OV-SAHO Cancer Cell Toxicity qHTS against the NCATS CANVASS Library (AID 1347348); further: series mostly up to about 38 µM; nearly all actives have a fitted effect of over 55% in size
Method in brief: as §1

[6] = U-118MG Cancer Cell Toxicity qHTS against the NCATS CANVASS Library (AID 1347351); further: series mostly up to about 38 µM
Method in brief: as §1

[7] = UWB1.289-WTBRCA1 Cancer Cell Toxicity qHTS against the NCATS CANVASS Library (AID 1347354); further: potency means the concentration at half of the fitted maximal effect
Method in brief: (§2)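 Luminescent ATP read-out (CellTiter-Glo, 15min at room temperature) measures survival after cells face an 11-point compound series for 72 hours at 37 degrees C/5% CO2.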

[8] = HEK-293 Cancer Cell Toxicity qHTS against the NCATS CANVASS Library (AID 1347355); further: potency means the concentration at half of the fitted maximal effect; nearly all actives have a fitted effect of over 65% in size
Method in brief: as §2

[9] = HPAF-II 24hr Apoptosis Induction qHTS against the NCATS CANVASS Library (AID 1347356)
Method in brief: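 Luminescent caspase-3/7 signal (DEVD substrate, Caspase-Glo) served as read-out, taken 15 min after reagent addition to HPAF-II cells exposed 24 h to compounds.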

[10] = HEK293 24hr Apoptosis Induction qHTS against the NCATS CANVASS Library (AID 1347359)
Method in brief: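 HEK293 cells, 500 per well, exposed to an 11-point compound series for 24 hours at 37 degrees C. Caspase 3/7 activity read by Caspase-Glo luminescence (DEVD substrate) after 15 min at room temperature.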

[11] = HPAF-II 18hr Apoptosis Induction qHTS against the NCATS CANVASS Library (AID 1347360)
Method in brief: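 Luminescent DEVD-substrate signal, proportional to caspase activity, is measured in HPAF-II cells after 18-hour treatment across a concentration series; doxorubicin serves as control.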

[12] = HEK293 12hr Apoptosis Induction qHTS against the NCATS CANVASS Library (AID 1347361)
Method in brief: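 Luminescent caspase-3/7 signal, proportional to enzyme activity, was recorded from HEK293 cultures in DMEM + 10% FBS treated for 12 hours with titrated natural products (11 points). Doxorubicin (0.1nM - 4uM) served as control.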

[13] = test system: NAD(P)H diaphorase (Clostridium kluyveri); experiment: Diaphorse counterscreen qHTS: Assay Interference Panel against the NCATS CANVASS Library (AID 1347362)
Method in brief: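 Clostridium kluyveri diaphorase in PBS + 0.01% Tween-20 preincubated 15 min with compounds. Resazurin and NADH then added for 5 min at room temperature in the dark; resorufin fluorescence read (ex 525, em 598).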

[14] = molecular target: Luciferin 4-monooxygenase (Photinus pyralis) (UniProt P08659); experiment: Firefly luciferase counterscreen qHTS: Assay Interference Panel against the NCATS CANVASS Library (AID 1347363); further: series mostly up to about 57 µM
Luciferin 4-monooxygenase (Photinus pyralis), sequence (P08659 whole entry, looked up): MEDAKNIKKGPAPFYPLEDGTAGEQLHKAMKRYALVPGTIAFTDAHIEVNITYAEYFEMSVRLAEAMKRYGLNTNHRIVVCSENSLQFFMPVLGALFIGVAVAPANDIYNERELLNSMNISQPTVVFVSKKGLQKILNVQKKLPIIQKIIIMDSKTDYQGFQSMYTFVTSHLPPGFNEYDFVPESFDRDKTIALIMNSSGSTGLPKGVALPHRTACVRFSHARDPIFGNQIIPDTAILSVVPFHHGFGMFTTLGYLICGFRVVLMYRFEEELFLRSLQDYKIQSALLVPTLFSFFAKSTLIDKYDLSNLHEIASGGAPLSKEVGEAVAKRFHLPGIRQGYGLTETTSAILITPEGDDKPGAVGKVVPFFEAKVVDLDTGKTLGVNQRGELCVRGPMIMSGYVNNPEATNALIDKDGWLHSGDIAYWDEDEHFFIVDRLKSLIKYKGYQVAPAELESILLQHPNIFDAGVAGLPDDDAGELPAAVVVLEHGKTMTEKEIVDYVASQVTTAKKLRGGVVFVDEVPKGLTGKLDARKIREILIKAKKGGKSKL
Method in brief: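 Purified P. pyralis luciferase (0.04 ug/mL, 4x reagent) added to Tris-acetate buffer with 0.013 mM D-luciferin, 0.013 mM ATP and 13.3 mM Mg-acetate; compounds preincubated 15 min, then luminescence read after 5 min, RT.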

[15] = KB-8-5-11 Cancer Cell Toxicity qHTS against the NCATS CANVASS Library (AID 1347364); further: potency means the concentration at half of the fitted maximal effect; nearly all actives have a fitted effect of over 75% in size
Method in brief: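 Plate 500 KB-8-5-11 cells per well in DMEM + 10% FBS, add compounds by pin transfer, incubate 72 hr at 37C. Add CellTiter-Glo, wait 10 minutes at room temperature, read luminescence.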

[16] = KB-3-1 Cancer Cell Toxicity qHTS against the NCATS CANVASS Library (AID 1347366); further: potency means the concentration at half of the fitted maximal effect; nearly all actives have a fitted effect of over 75% in size
Method in brief: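 Cytotoxicity toward KB-3-1 cells (500/well, DMEM + 10% FBS) was scored by CellTiter-Glo luminescence following 72 hr exposure at 37C, with bortezomib titrated as control.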

[17] = qHTS for ATAD5 Agonist screened against the NCATS CANVASS Library (AID 1347367);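 further: luciferase reporter driven by ATAD5 which rises upon DNA damage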
Method in brief: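 Genotoxicity was scored as increased ATAD5-luciferase luminescence in HEK293T after 16hr of exposure, with cell viability measured by fluorescence beforehand in the same well.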

[18] = G06 Cancer Cell Toxicity qHTS against the NCATS CANVASS Library (AID 1347368); further: potency means the concentration at half of the fitted maximal effect; nearly all actives have a fitted effect of over 60% in size
Method in brief: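 Dog G06 glioma line, 500 cells/well; cpds pin-transferred, 11-pt; 72 hr, 37C/5% CO2; CellTiterGlo luminescence (ATP) endpoint.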

[19] = MCF7 Cancer Cell Toxicity qHTS against the NCATS CANVASS Library (AID 1347369); further: series mostly up to about 46 µM
Method in brief: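 This 72 hr qHTS scored MCF7 viability by CellTiterGlo luminescence, with 500 cells/well; bortezomib titration ran as control.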

[20] = qHTS for ATAD5 Antagonist screened against the NCATS CANVASS Library (AID 1347370);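 further: HEK293T cells carrying an ATAD5 luciferase reporter co-treated with 10 µM 5-fluorouridine; series mostly up to about 46 µM; nearly all actives have a fitted effect of over 65% in size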
Method in brief: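 HEK293T cells with stably integrated ATAD5-luciferase reporter, 2000/well, 5 h attachment; compounds plus 10 µM 5-fluorouridine, 16 h at 37 °C. Luciferase luminescence read, with CellTiter-Fluor viability read first.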

[21] = molecular target: Nuclear receptor subfamily 1 group I member 3 (Homo sapiens) (UniProt Q14994); experiment: qHTS for Constitutive Androstane Receptor (CAR) Antagonist screened against the NCATS CANVASS Library (AID 1347372); further: potency means the concentration at half of the fitted maximal effect
Nuclear receptor subfamily 1 group I member 3 (Homo sapiens), sequence (Q14994 whole entry, looked up): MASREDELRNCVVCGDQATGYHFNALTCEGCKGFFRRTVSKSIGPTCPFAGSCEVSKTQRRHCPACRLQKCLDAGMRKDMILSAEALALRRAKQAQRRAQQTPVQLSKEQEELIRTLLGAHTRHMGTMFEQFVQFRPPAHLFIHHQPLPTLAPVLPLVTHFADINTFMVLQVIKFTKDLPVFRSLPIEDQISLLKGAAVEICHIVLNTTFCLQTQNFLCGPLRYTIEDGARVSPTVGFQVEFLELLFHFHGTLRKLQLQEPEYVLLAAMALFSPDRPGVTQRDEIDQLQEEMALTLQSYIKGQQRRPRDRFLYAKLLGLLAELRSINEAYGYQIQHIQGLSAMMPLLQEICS
Method in brief: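 HepG2 cells stably carrying hCAR and CYP2B6-2.2kb luciferase reporter, 2500 cells/well, compound with 50 nM CITCO agonist for 24hr at 37C. ONE-Glo luminescence measured CAR activity; CellTiter-Fluor read viability.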

[22] = molecular target: Nuclear receptor subfamily 1 group I member 3 (Homo sapiens) (UniProt Q14994); experiment: qHTS for Constitutive Androstane Receptor (CAR) Agonist screened against the NCATS CANVASS Library (AID 1347373);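 further: every well also contained 1.5 µM PK11195 alongside the test compound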
Method in brief: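 HepG2-hCAR-CYP2B6 cells, 2500/well, attached 4hr; cpd + PK11195 1.5uM final; 24hr 37C 5% CO2. CellTiter-Fluor viability read, then ONE-Glo luminescence for CAR activation.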

[23] = qHTS for Hypoxia signaling pathway (HIF-1) antagonists against the NCATS CANVASS Library (AID 1347374); further: potency means the concentration at half of the fitted maximal effect; nearly all actives have a fitted effect of over 60% in size
Method in brief: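 HRE-bla ME-180 cells in medium with 0.5% dialyzed FBS received compounds (11-point series) plus CoCl2 (60 uM addition stock) for 17 hrs at 37C. Beta-lactamase activity read with CCF4 (405 nm ex, 460/530 nm em); CellTiter-Glo viability measured in same wells.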

[24] = qHTS for Hypoxia signaling pathway (HIF-1) agonists against the NCATS CANVASS Library (AID 1347375)
Method in brief: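 ME-180 HRE-bla reporter cells; 2,000/well, 0.5% dialyzed FBS; cpd added after 5 h, 17 h 37C/5% CO2; CCF4-AM 2 h RT; FRET 460/530 nm; CellTiter-Glo viability same wells, 30 min.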

[25] = 10-beta competent E. coli microbial cell viability qHTS against the NCATS CANVASS Library (AID 1347376); further: series mostly up to about 46 µM
Method in brief: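 E. coli 10-beta, 0.2 OD; cpds 11-pt; o/n 37C, 5% CO2; BacTiter-Glo 20 min RT; luminescence (ATP) = viable cells. Daunomycin ctrl.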

[26] = DH5-alpha competent E. coli microbial cell viability qHTS against the NCATS CANVASS Library (AID 1347377); details: outcome: dose series up to 46.1 µM
Method in brief: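 qHTS, 11-pt; E. coli DH5-alpha, 0.2 OD; o/n 37C/5% CO2; BacTiter-Glo, 20 min RT; luminescence.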

[27] = qHTS for Inflammasome Signaling Inhibitors: IL-1-beta AlphaLISA screen against the NCATS CANVASS Library (AID 1347379);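 further: human THP-1 cells primed with LPS then triggered with ATP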
Method in brief: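 THP-1 cells pretreated 1 hr with compound (up to 57.5 uM final), then stimulated with LPS (250 ng/mL final) and ATP (1.25 mM final). Secreted IL-1B measured by AlphaLISA after 16 hr; glyburide as positive control.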

[28] = qHTS for Antimalaria activity screened against the NCATS CANVASS Library (AID 1347380); further: potency means the concentration at half of the fitted maximal effect; nearly all actives have a fitted effect of over 40% in size
Method in brief: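 Dd2 strain, infected erythrocytes 2.5% Hct final / 0.3% parasitemia. 11-pt qHTS titration, 72 h, 37C, 5% O2, 5% CO2. Lysis buffer + SYBR Green, 18 h, fluorescence 485/535 nm.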

[29] = Inflammasome Signaling qHTS Counterscreen: IL-1-beta AlphaLISA counterscreen against the NCATS CANVASS Library (AID 1347381);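 further: cell-free check with purified IL-1β in medium and no THP-1 cells; series mostly up to about 57 µM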
Method in brief: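 Cell-free interference check: compounds added to medium spiked with 4 pg purified IL-1β. Anti-IL-1β acceptor beads (6 ug/mL) with 0.6 nM biotinylated antibody added for 1 h at RT, then streptavidin donor beads (24 ug/mL) for 30 min in the dark. AlphaLISA read at 680/615 nm.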

[30] = qHTS assay for small molecule disruptors of mitochondrial membrane potential screened against the NCATS CANVASS Library (AID 1347389); further: series mostly up to about 46 µM; nearly all actives have a fitted effect of over 60% in size
Method in brief: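 HepG2, 2,000 cells/well, attached overnight; compound 1 hr, 37C, 5% CO2; Mito-MPS dye 30 min, 37C; fluorescence 535 nm (monomer) and 590 nm (aggregate); decreased 590/535 ratio = depolarization.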

[31] = qHTS for activators of dead-cell proteases activity screened against the NCATS CANVASS Library (AID 1347392);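 further: luminescence from protease leaking out of membrane-damaged cells cleaving impermeant substrate; rising signal means more cytotoxicity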
Method in brief: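 HepG2 cells, 2000/well, attached 18 h at 37C, then exposed to compounds (11-point qHTS) for 5 h. Dead-cell protease release read as luminescence from cell-impermeant AAF-aminoluciferin substrate after 15 min at room temperature.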

[32] = Redox Reaction Profiling qHTS: Assay Interference Panel against the NCATS CANVASS Library (AID 1347401)
Method in brief: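 Compounds in 11-point series incubated with 5 uM resazurin and 200 uM DTT in 50 mM HEPES pH 7.3, 50 mM NaCl. Resorufin fluorescence (Ex 525/Em 598) read before and after 15 min in the dark.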

[33] = qHTS for inhibitors of Rabies Virus screened against the NCATS CANVASS Library (AID 1347402; calls by dose curve; further: series mostly up to about 46 µM)
[34] = Primary qHTS for small molecule stabilizers of the endoplasmic reticulum resident proteome: Secreted ER Calcium Modulated Protein (SERCaMP) assay (AID 1508630)
Method in brief: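 GLuc-SERCaMP-expressing SH-SY5Y cells, pretreated 16 h with compound, are challenged with thapsigargin to empty ER calcium stores; after 4 h, coelenterazine is added directly to the medium and luminescence is imaged.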

Measured: Potency

C=C1[C@@H](C)[C@H]2[C@H](Cc3ccccc3)NC(=O)[C@]23OC(=O)/C=C/[C@H](O)CCC[C@@H](C)C/C=C/[C@H]3[C@@H]1O
active: [4] 5.94 µM | [7] 13.3 µM | [8] 9.35 µM | [15] 9.35 µM | [16] 4.69 µM | [18] 2.35 µM | [21] 8.31 µM | [23] 2.11 µM | [28] 4.2 µM
inactive: all other assays above
